The text below walks through data of article PMC7819943, “Rice protein-binding microarrays: a tool to detect cis-acting elements near promoter regions in rice”.

In all, about 68,000 sequences were measured (“fluorescence intensity (a.u.)”: median about 9,100, highest 2% from about 16,000 on). The entries come from a sample that favours the highest values as a whole.

OsWRKY34, sequence (Q0JBA9 entry or part of it): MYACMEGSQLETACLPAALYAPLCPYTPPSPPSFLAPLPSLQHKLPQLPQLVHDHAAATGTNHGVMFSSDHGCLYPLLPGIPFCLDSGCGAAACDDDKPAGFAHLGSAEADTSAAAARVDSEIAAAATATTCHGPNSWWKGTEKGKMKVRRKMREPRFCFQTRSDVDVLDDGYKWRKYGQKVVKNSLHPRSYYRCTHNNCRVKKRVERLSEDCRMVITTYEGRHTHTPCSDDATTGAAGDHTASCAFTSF

This test addresses OsWRKY34 (Oryza sativa, UniProt Q0JBA9 1-250). The test is described as follows: protein-binding microarray (RPBM); PBS, 2% BSA, 51.3 ng/ul salmon testes DNA, 50 uM zinc acetate, 200 nM TF, 25 C, 1 h; high values mean tight binding. The conditions noted are these: protein: recombinant; tags: N-terminal polyhistidine and DsRed monomer fusion (pET32a); label: CyDye5-dUTP incorporated in the synthesized complementary strand; 3' TTTTT single-stranded linker to array surface; dsDNA, one strand shown. In a few lines: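 Transcription factors were made in E. coli BL21-CodonPlus as N-terminal fusions to a polyhistidine tag and DsRed, then purified on Ni–NTA. After primer extension with Cy5-dUTP and blocking with 2% BSA, a custom Agilent array was exposed for 1 h at 25 °C to 200 nM protein in PBS, 2% BSA, salmon testes DNA and 50 µM zinc acetate. Washed arrays were scanned on an Axon 4000B, and the binding signal is per-feature fluorescence intensity in arbitrary units.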
Take “GTGTGTTATTTTCTTCCACTCTTTAGTTTTCACTTTTTGACGGAGTCACCTAGTGCAG”: the binding signal is 9240 fluorescence intensity (a.u.).
The value for “GTTGCCCTTTTGCTCCTGTTGTCTTCTCCGCTCCTGTCGTCGGAGTCACCTAGTGCAG” was 9800 fluorescence intensity (a.u.).
In the case of “TGGCATTTTTTTTTTCTTGTGAAAAACCGACGAGAGGAAGCGGAGTCACCTAGTGCAG” it was 8190 fluorescence intensity (a.u.).
Regarding “GTTCATTTTATAGTCTAGCAAAATTTCCTCTCTTTTTTTTCGGAGTCACCTAGTGCAG”, the binding signal is 10700 fluorescence intensity (a.u.).
In the case of “AGGTGAGAGGAGGAGAGAGACGGGTTTAGGGCTTTAGGAGCGGAGTCACCTAGTGCAG” it was 8040 fluorescence intensity (a.u.); in that of “TACTTGGCTATACTATTAAACTTGCTCTCGCACCATCTTTCGGAGTCACCTAGTGCAG”, 9680 fluorescence intensity (a.u.); in that of “TCCATGGATATTTTGTCTCTTCTGCTTGATCACTAGGCCCCGGAGTCACCTAGTGCAG”, 10100 fluorescence intensity (a.u.).
As to “GCTCAGCCGCCGTCGCCAGTCCAACCTCCGCCACCGCGGCCGGAGTCACCTAGTGCAG”, the binding signal is 8640 fluorescence intensity (a.u.).
In the case of “CAGTCTGTCTTGGTCTCTTTGTTCAGTCATGGTCTCTCTTCGGAGTCACCTAGTGCAG” it was 19000 fluorescence intensity (a.u.); in that of “AGGCTCTATTGGTTTCTCCTCTGTACATACAGTAGTAGTCCGGAGTCACCTAGTGCAG”, 8640 fluorescence intensity (a.u.).
Regarding “TATTTTAGTGCAAGGGGCGGGCGGGCGCGGTAGAAGTCAACGGAGTCACCTAGTGCAG”, the binding signal is 18200 fluorescence intensity (a.u.).
In the case of “CCCTGGTTTCCGTGTCCAATGTTTGACCGTCCGTCTTATTCGGAGTCACCTAGTGCAG” it was 10200 fluorescence intensity (a.u.); in that of “CGTTTTTTTTTTCATTCCATGTTTGCATTAGCTTCATTTCCGGAGTCACCTAGTGCAG”, 13400 fluorescence intensity (a.u.).
The value for “GAAGAGCCGGCTCGTTCCTCTCCTTCCCGTTCACATTTCACGGAGTCACCTAGTGCAG” was 8260 fluorescence intensity (a.u.); that for “CTGTTCCGCCACCTACCACCGAGCCGTTGTCTCCCATGACCGGAGTCACCTAGTGCAG” was 10100 fluorescence intensity (a.u.).
In the case of “AGCTTGGTTTCTGGGTTGGGTTGGGTTTGGTTGCGTTGCGCGGAGTCACCTAGTGCAG” it was 22700 fluorescence intensity (a.u.); in that of “TCTGTCTATCCTTTGTAAAGTCACTTGCCCTTGCATTACTCGGAGTCACCTAGTGCAG”, 16500 fluorescence intensity (a.u.); in that of “TGGTGGCGTCTGTATTGGGTTTCTTTCTCCAAGTTATATTCGGAGTCACCTAGTGCAG”, 9710 fluorescence intensity (a.u.).
For the sequence “AGTTTTTGGTAGTTTAGTTTGATACACCACTTCGTTTGATCGGAGTCACCTAGTGCAG”, the binding signal was 18600 fluorescence intensity (a.u.).
In the case of “GCCTGCTGTTCCTTTTAGTTTCTCCAAGCTCCTGCCAACACGGAGTCACCTAGTGCAG” it was 8320 fluorescence intensity (a.u.); in that of “GCTTGCTTTGTCACATGCAGTTTTACACCTTTTATTTCTCCGGAGTCACCTAGTGCAG”, 10400 fluorescence intensity (a.u.).
In the case of “TGCTGCTACTACATGTGGTGTGGGTGGTATGGTAGGGCCCCGGAGTCACCTAGTGCAG”, the binding signal is 9060 fluorescence intensity (a.u.).
In the case of “CTCTCGTGGTGTGGTGTGGACAAGAAAGGAAGGAAAGATGCGGAGTCACCTAGTGCAG” it was 8700 fluorescence intensity (a.u.).
In the case of “GTGGAGGGGCGGCGTTGGGCAGAGGGGCGGCACGGGTGAACGGAGTCACCTAGTGCAG” it was 12800 fluorescence intensity (a.u.).
The value for “CCCTCCGTTTCAAAATGTTTGACACCGTTGACTTTTTAGCCGGAGTCACCTAGTGCAG” was 28700 fluorescence intensity (a.u.).
In the case of “TCTGTTATATTTACTATCCATACTATACGTGTAAATTTTACGGAGTCACCTAGTGCAG”, the binding signal was 10200 fluorescence intensity (a.u.).
In the case of “TTCGCGCGCTGCTCGCTCGCTTGGTTGGTTGGTTGATTGCCGGAGTCACCTAGTGCAG” it was 15200 fluorescence intensity (a.u.); in that of “CTATCAATTCGCTCTATTATGTCGCTCAATTCTCTCTCGCCGGAGTCACCTAGTGCAG”, 8650 fluorescence intensity (a.u.); in that of “TGACTCTATTTTTTCCTTCGGTCTGCTGTCTGCACTCTGGCGGAGTCACCTAGTGCAG”, 11300 fluorescence intensity (a.u.).
In the case of “TAGGGGTTAGTGTGCGAGCATGTGCTGTGTAATTTTTTAACGGAGTCACCTAGTGCAG” it was 10600 fluorescence intensity (a.u.); in that of “TTCCACGGTTTTCTTTTTTCGGTTTTTATCTTTTCTTTTTCGGAGTCACCTAGTGCAG”, 13200 fluorescence intensity (a.u.).
Take “CTAACCCGCGCCCCAACCCTAGCCGCCTCCGCCCCGCCTCCGGAGTCACCTAGTGCAG”: the binding signal is 8920 fluorescence intensity (a.u.).
In the case of “GCCTATCCTGCCCTCTCTACTACCACCCTTATCGATCTCTCGGAGTCACCTAGTGCAG” it was 8340 fluorescence intensity (a.u.); in that of “GCTGTTTCCTGGAGGTTCCATCCATGCTATCCTGTGCTCGCGGAGTCACCTAGTGCAG”, 8470 fluorescence intensity (a.u.); in that of “GAGTTCGGCCTTTCCGGTTTCCGGTTGTGTTGTGAGGAGTCGGAGTCACCTAGTGCAG”, 10600 fluorescence intensity (a.u.).
In the case of “TATATATATATATATATATATATATATATATATATATATCCGGAGTCACCTAGTGCAG” it was 8650 fluorescence intensity (a.u.).
The value for “AATTCCTGGCTACGCCACTGCTGCTCTATATATCAAGCCGCGGAGTCACCTAGTGCAG” was 8080 fluorescence intensity (a.u.).
Turning to “GTCCTTTCAGTGTTGCGCTTTTGCTTATTGTAGTTATTGGCGGAGTCACCTAGTGCAG”, the binding signal was 16300 fluorescence intensity (a.u.).
In the case of “GGGGTGGTGGTGGTGGCGGCGGCAGTGTTGTTGGTCGCCGCGGAGTCACCTAGTGCAG” it was 13500 fluorescence intensity (a.u.); in that of “TTTCCCTGATCCTTTTCCTAACCCAGTGGCAGGCATCTTTCGGAGTCACCTAGTGCAG”, 9990 fluorescence intensity (a.u.).
The value for “TTGATTTCGTTGGGGTTTGCGTTGCGTGCGGAGGACGGGGCGGAGTCACCTAGTGCAG” was 15200 fluorescence intensity (a.u.).
In the case of “ATTTCTTACGTTGTTGCAGCTTTGTTTTTTTTGCTTATTTCGGAGTCACCTAGTGCAG” it was 14900 fluorescence intensity (a.u.).
